Our source for the growth values is PubChem BioAssay (NCI).

Several values for one entry are separate records, joined by “and”; a condition that tells them apart may be missing. Equal entries are not always repeated. Compounds without any hit were thinned out: in the full panel of roughly 83,000, 20% have a hit.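 Single-dose data. Exposure time 48 hours. Values below 10 considered active.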 Values without a mark were called inactive. Activity calls are given as the source filed them.

This assay deals with MDA-MB-468 breast. The experiment in a line: NCI-60 one-dose screen, 48 h (100 = growth as untreated, 0 = no growth, -100 = all killed). To be noted: 10 µM unless noted.
With `Cn1c(N2N=C(c3ccc(Cl)cc3)CC2c2ccccc2)nc(-c2ccccc2)c(C#N)c1=O` (centres undefined), the growth was 74%. With `CC(C)CCOc1ccc(-c2n[nH]c(C(F)(F)F)c2-c2cncc(C#N)c2)c(O)c1` the figure was -26.4% (active); with `CCNC(=O)c1[nH]cc(-c2ccccc2)c1-c1cc(OC)c2c(c1OC)OCO2`, 104%. Consider `O=C(NCCN1CCOCC1)Nc1ccc(-c2cc3c(Nc4ccc(Oc5cccc(C(F)(F)F)c5)c(Cl)c4)ncnc3s2)cc1`, for which the growth is -28.3% (active).

On to `O=C1CC23OC4ON=C(Br)C4C2C(O)c2ccccc2N13` (centres undefined), for which the growth is 106%.

Regarding `N#Cc1c(N)c(C(=O)c2ccc3c(c2)OCCO3)n2c1CCCC2`, the growth is 35.5%.

In the case of `O=C1CCCCN1CCCCC#Cc1cccc(C#Cc2cccnc2)c1`, the growth was 73.8%. As to `COc1cc(/C=C2\CCCC3=C2NC(N)=NC3c2cc(OC)c(OC)c(OC)c2)cc(OC)c1OC` (centres undefined), the growth was -70.9% (active).

On to `O=C(CSc1nc2ccccc2c(=O)n1-c1ccc(S(=O)(=O)Nc2ccc(Cl)nn2)cc1)Nc1ccc(S(=O)(=O)Nc2ccc(Cl)nn2)cc1`, for which the growth is 94.9%. Consider `COc1ccc2nc3cc(Cl)ccc3c(NCCNc3c4ccc(Cl)cc4nc4ccc(OC)cc34)c2c1`, for which the growth is -69.8% (active). For the molecule `CCN1/C(=C/C(C)=C/c2sc3ccc4ccccc4c3[n+]2CC)Sc2ccc3ccccc3c21`, the growth is -87.4% (active). On to `C=CC(=O)N1CCC(Oc2cc3c(Nc4ccc(Cl)c(Cl)c4F)ncnc3cc2OC)CC1`, for which the growth is -62.5% (active). With `CC1(C)[C@@H](O)CC[C@]2(C)[C@H]3CC[C@@H]4[C@H]5[C@H](C(=O)/C=C\c6ccccn6)CC[C@]5(O)CC[C@@]4(C)[C@]3(C)CC[C@@H]12` the figure was 23.8%; with `COc1ccc(C(CC(=O)c2ccc3c(c2)OCO3)C(=O)O)cc1OC` (centres undefined), 114% and 103%; with `COC(=O)c1[nH]c(=O)c(C#N)c(C(=O)OC)c1C(=O)c1ccccc1`, 102%. `CCCCCCCC/C=C\CCCCCCCCOc1cccc(CC(=O)NCC[N+](C)(C)C)c1`: the growth was 93.1%.

Regarding `Nc1n[nH]c2cccc(C#Cc3cccc(C(=O)Nc4ccc(Cl)c(C(F)(F)F)c4)c3)c12`, the growth is 74.4%. As for `COc1ccc(-n2nc3c(c2-c2ccc(OC)c(OC)c2)-c2oncc2CC3)cc1`, the figure is 90.1%. As to `CCOCCC(=O)O`, the growth is 99.2%. For `Cc1[nH]c(C(=O)Nc2ccc(C(=O)NCC3CCNCC3)cc2OC(C)C)c(Cl)c1Cl`, the growth was 21.5%. With `CCOc1cc2ncc(C#N)c(Nc3ccc(OCc4cccc(F)c4)c(Cl)c3)c2cc1NC(=O)CCCCC1CCSS1` (centres undefined), the growth was 70.4%. With `O=C(CN1C=NC2C(N3CCOCC3)=NC=NC21)c1cccc2ccccc12` (centres undefined), the growth was 85.9%. Regarding `Oc1ccc(/C=N/NC(=S)Nc2ccccc2)nc1`, the growth was -37.7% (active). On to `N#C/C(=C\c1ccc(-c2ccc(F)cc2)o1)c1nc(-c2ccco2)cs1`, for which the growth was -47.2% (active).

In the case of `O=C1c2cc3c(cc2-c2c1c1ccc(Cl)cc1c(=O)n2CCCn1ccnc1)OCO3`, the growth is -47.9% (active).

For the molecule `COc1ccc(/C=C/C(=O)c2cc3c(N)c(C(=O)Nc4cccc5ccccc45)sc3nc2C)cc1`, the growth was 58.5%. For `COc1cc(/C=C/c2cc(/C=C/c3ccc(O)c(OC)c3)n(-c3ccccc3)n2)ccc1O`, the growth is -31.9% (active). As for `CC1(C)OC2C(CO)OC(n3ccc(=O)[nH]c3=O)C2O1` (centres undefined), the growth is 127%.

`C=C(C[n+]1ccccc1)[C@@H]1CC[C@]2(C(=O)OC)CC[C@]3(C)[C@H](CC[C@@H]4[C@@]5(C)CCC(=O)C(C)(C)[C@@H]5CC[C@]43C)[C@@H]12`: the growth was 7.22% (active). Regarding `Clc1ccc(Nc2nnc(COc3ccccc3)c3ccccc23)cc1`, the growth was -16.9% (active). Consider `CCSc1nc2scc(C)c2c(=O)[nH]1`, for which the growth was 110%. As for `COc1ccc(C2=NNC(c3ccc(Oc4nc5c(c(=O)n(C)c(=O)n5C)n4C)c(OC)c3)C2)cc1` (centres undefined), the growth was 89.5%.

In the case of `Oc1[nH]c2ccccc2c1/C=c1/ccc2c(c1)N=C(c1ccc(C(F)(F)F)cc1)N=2`, the growth is 43.6%. For `CCOC(=O)C(C#N)C1CCCCC1` (centres undefined), the growth is 124%.

In the case of `CN(C)CCC1(c2ccccc2)CCN(C)C1=O` (centres undefined), the growth was 94.7%.

As for `Nc1nc(-c2cccc([N+](=O)[O-])c2)c(N=Nc2ccccc2Cl)s1`, the growth is 55.2%.

In the case of `O=S(=O)(c1ccccc1)N1CCCN(c2nc(-c3ccccc3)nc3nc(-c4ccccc4)oc23)CC1`, the growth was 116%. As for `O=C1OCC2=C1C(c1cccc(F)c1)c1cc3c(cc1N2CCO)OCCO3` (centres undefined), the growth is -8.31% (active).

Turning to `O=C(/C=C/c1sc(Cl)nc1Cl)c1ccc(F)cc1`, the growth was 40.9%.
